# Screens as filed in PubChem.
# Many of the other results were omitted from the sample, so hits are more common in it than they were.
# mHTT-CaM PPI inh: inhibitors of human mutant huntingtin-calmodulin interaction; P42858; AlphaScreen His-mHTT/GST-CaM binding, luminescence; inhibition, % at 15 µM; actives 3.6% (n = 190,000); AID 1671202;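 further: 0% = both proteins with DMSO and 100% = one protein alone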
# Pf apPOL inh: Pf-apPOL DNA polymerase inhibition; Recombinant Pf-apPOL, molecular beacon fluorescence, 1.5 h; inhibition, % at 10 µM; actives 0.25% (n = 210,000); AID 1794808
# * hit, by the source's call; i = inactive; . = not tested or not shown. No stated cut-off is given here; in the data, active means inhibition above about 50%; inactive means the rest.
SMILES,mHTT-CaM PPI inh,Pf apPOL inh
CCCCCc1ccc(C(C)N)cc1 (configuration not stated),.,-12
O=c1cc(CN2CCN(c3ccccc3)CC2)nc(-c2cccnc2)[nH]1,-1,-2
N#CC1=C(N)SC(N)=C(C#N)C1c1ccc(-c2ccccc2)cc1,52*,0
c1ccc(Nc2nc(N3CCCCC3)nc(N3CCNCC3)n2)cc1,16,0
COc1cc(C(C[N+](=O)[O-])c2c(C)[nH]c3ccccc23)ccc1O (configuration not stated),61*,1
CNC(=O)C(=O)Nc1ccc(F)c(Cl)c1,-6,-4
CCOC(=O)NC(=S)c1ccc(OC)cc1,.,3
c1ccc(CCNc2ncnc3ccccc23)cc1,-5,-9
CCCNc1nc(C(Cl)(Cl)Cl)nc2ccccc12,-74,-7
Cc1ccc(S(=O)(=O)Nc2ccc3oc4ccccc4c3c2)cc1[N+](=O)[O-],97*,-2
Cc1ccc(C(N)=NC(=NS(=O)(=O)c2ccccc2)c2ccccc2)cc1,5,2
CSc1cccc(NC(=O)N2CCC3(CC2)Nc2ccccc2-n2cccc23)c1,84*,-5
CCc1c(C)nc2[nH]nc(-c3ccccc3)n2c1=O,2,-2
C=CCNCCOc1ccc(Br)cc1C,54*,-2
COC(=O)C1=C(C(=O)OC)[C@]2([C@@H]3C/C=C\CN[C@@H](Cc4ccccc4)C(=O)N3Cc3ccccc3)C=C[C@H]1O2,25,-3
O=C(Nc1c(C(=O)Nc2ccccc2)cnn1-c1ccccc1)c1ccccc1,11,3
O=[N+]([O-])c1cccc(/C=C/c2nc(C=Nc3ccc(O)cc3)c(O)o2)c1,50*,5
O=[N+]([O-])c1cc(-c2ncnn2-c2ccc(Br)cc2)ccc1Cl,1,-1
CC(C)(C)N(Cc1cn(Cc2ccccc2)nn1)S(=O)(=O)c1ccc(N2CCCCC2)cc1Br,-6,-10
Cc1cc(N2C(=O)C3C4C=CC(C4)C3C2=O)no1 (configuration not stated),-5,-1
COc1cc(C2Oc3ccccc3C=C2[N+](=O)[O-])ccc1OCc1ccccc1 (configuration not stated),37,-3
CC1CCN(C(=O)CSc2nc3c(cnn3-c3ccc(Cl)cc3)c(=O)[nH]2)CC1,-3,-2
Cc1c(C)n(CC(O)CNc2ccc(Br)cc2)c2ccccc12 (configuration not stated),100*,6
O=C(NNc1ccc(F)cc1)c1ccccc1,.,6
O=C(c1ccccc1CN1C(=O)C2CCCN2C(=O)c2ccccc21)N1CCCC1 (configuration not stated),-5,0
SMILES,mHTT-CaM PPI inh,Pf apPOL inh
CCc1ccc(NS(=O)(=O)c2cc(Cl)ccc2OC)cc1,-8,-12
CCc1noc(COC2CCCN(S(=O)(=O)c3ccccc3)C2)n1 (configuration not stated),-20,-7
NC(=S)N1N=C(c2ccccc2)CC1c1ccccc1 (configuration not stated),7,.
CCc1ccccc1NC(=O)c1csc(-c2ccc(C)n2C)n1,35,-3
Cc1ccc2c(c1)C(=O)NC1(CCN(C(=O)NC3CCCCC3)CC1)N2C,0,0
OCCCn1c(-c2ccc(F)cc2)csc1=Nc1ccc(F)cc1,59*,-3
Cc1n[nH]c(=O)c2ncn(C)c12,-9,1
O=C(C1CCCN(c2nccc3sccc23)C1)N1CCN(c2ccccc2F)CC1 (configuration not stated),90*,-4
CN1CCN(c2ccc(C(=O)c3ccc(Cl)cc3)cc2[N+](=O)[O-])CC1,62*,-7
O=C(Nc1ccc(-c2nc3cc(Cl)ccc3o2)cc1)c1ncn[nH]1,83*,-180
c1cnc(-c2n[nH]c(C3CCCN(CC4CCCCC4)C3)n2)cn1 (configuration not stated),54*,-8
COc1ccc(C(Nc2ccccn2)c2ccc3ccc(C)nc3c2O)cc1 (configuration not stated),72*,-1
O=C(Cc1c(F)cccc1Cl)Nc1nnc(-c2ccsc2)o1,57*,8
COc1cccc(Oc2coc3cc(OC(=O)C=Cc4ccccc4)ccc3c2=O)c1,62*,-6
CCN(CC)C(=O)CC(c1ccc(OC)cc1)c1c(OC)cc(OC)c2ccc(=O)oc12 (configuration not stated),32,-1
CC1CC(=O)C2=C(C1)OC(N)=C(C#N)C21C(=O)Nc2ccccc21 (configuration not stated),-4,0
CCCC1Nc2c(C(=O)O)ccc([N+](=O)[O-])c2C2C=CCC12 (configuration not stated),26,-1
CC(C)(C)c1[nH]nc2c1C(c1ccco1)C(C#N)=C(N)O2 (configuration not stated),1,-1
COC(=O)c1cc2ccccc2oc1=O,-2,-1
COc1ccc(C2SCC3C(=O)N(c4ccccc4)C(=S)N32)cc1O (configuration not stated),100*,-5
COc1ccc(OC)c(S(=O)(=O)c2ccc(Br)cc2)c1,-11,-2
O=c1[nH]nc(-c2ccc(F)cc2)cc1Cc1cn(Cc2ccccc2)c2ccc([N+](=O)[O-])cc12,.,-13
CC(Oc1cccc2ccccc12)C(=O)O (configuration not stated),5,-7
COc1cc(/C=C2/NC(=O)N(Cc3ccc(Cl)cc3)C2=O)cc(Br)c1O,39,0
COc1cc(C2CC(=O)Oc3c(C(C)C)ccc(C)c32)cc(OC)c1OC (configuration not stated),-9,-5
SMILES,mHTT-CaM PPI inh,Pf apPOL inh
CCOc1ccc(-n2sc3c(c2=S)-c2ccc(OC)cc2NC3(C)C)cc1,94*,.
CCn1c(-c2cc(NC(=O)C3CC3)n[nH]2)cc2ccc(OC)cc21,27,-4
CC/C(O)=C(/C#N)c1nc2ccccc2[nH]1,7,29
CN(C)C=Nc1c(C#N)cnn1-c1ncnc2sc(-c3ccccc3)cc12,82*,-2
CN1CCC(NC(=O)c2ccc3c(c2)N(C(=O)c2ccc(F)cc2)CC3)CC1,0,-1
O=C(c1ccc(Cn2cncn2)cc1)N1CCN(c2ccc(Cl)cc2)CC1,5,-11
CCOCCCNC(=O)c1ccc2c(c1)ncn2-c1ccc(C)c(Cl)c1,84*,29
O=C(c1ccc(OCC2CCCN(C(=O)c3ccc(F)cc3F)C2)cc1)N1CCCCC1 (configuration not stated),9,21
CCCCC(=O)NC(c1ccc([N+](=O)[O-])cc1)c1ccc2cccnc2c1O (configuration not stated),100*,3
CCOc1ccc2nc(C)cc(Nc3ccc(C)c(Cl)c3)c2c1,95*,-12
O=C(O)c1ccc([N+](=O)[O-])c2c1NCC1CC=CC21 (configuration not stated),9,2
COc1cc(/C=C2\Sc3ccccc3C2=O)cc([N+](=O)[O-])c1O,81*,0
CCc1ccccc1NC(=O)C1CC(=O)N(CCc2c[nH]c3ccc(Cl)cc23)C1 (configuration not stated),88*,-3
CCOc1cccc2c1OC(c1ccc(OC)c(OC)c1OC)N1N=C(c3ccc(C)o3)CC21 (configuration not stated),61*,-15
